The record followed here is PubChem BioAssay (NCI).

Each structure is given as a SMILES string. The panel holds about 83,000 compounds, 20% with a hit somewhere; the sample as a whole holds those more often.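 Negative percent growth values reflect cell death: -40 means 40% of the cells present at the start died, and -100 means all died.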 A number with no mark means an inactive call. Active and inactive are the calls of the source. Rule for the calls: active = growth percent below 10; inactive = the rest.

What all share (assay): NCI-60 one-dose screen, 48 h (100 = growth as untreated, 0 = no growth, -100 = all killed)
Common to all, as to conditions: 10 µM unless noted

Assay [1] has as its system RPMI-8226 leukemia.
The test system of assay [2] is OVCAR-8 ovarian.
In assay [3] the test system is OVCAR-5 ovarian.
Assay [4] deals with OVCAR-4 ovarian.
The subject of assay [5] is SK-OV-3 ovarian.
For assay [6], the system named is IGROV1 ovarian.
Assay [7] deals with OVCAR-3 ovarian.
The test system of assay [8] is HS 578T breast.
The test system of assay [9] is NCI/ADR-RES ovarian.
In assay [10] the test system is T-47D breast.

For the compound `COC(=O)[C@]1(C)CCC[C@]2(C)[C@H]3C[C@H]4C(C(C)C)=C[C@]3(CC[C@H]21)[C@@H]1C(=O)N(CCC#N)C(=O)[C@@H]14`, the growth in assay [1] was 62%; in assay [2], 85.5%; in [3], 116%; in assay [4], 71.7%; in [5], 98.8%; in assay [6], 86.2%. Besides, the growth in assay [7] was 88.9%; in assay [8] it was 89.4%; in assay [9] it was 84.4%; in assay [10] it was 69.9%.
Turning to `Cc1cccc(C)c1NCc1nnc(-c2ccco2)o1`, the growth in assay [1] is 77.9%; in assay [2] it was 98.2%; in assay [3], 99.8%; in [4], 101%; in assay [5], 87%; in [6], 85.3%. Also, the growth in assay [7] is 94.8%; in assay [8] it was 91.5%; in assay [9] it was 97.3%; in [10] it was 80.6%.
Regarding `CCc1c(C(=O)N[C@@H](C(=O)OCc2ccccc2)C(C)O)[nH]c2ccc(Cl)cc12` (stereo not given in full), the growth in [1] was 82.7%; in assay [2], 59.2%; in assay [3], 69.1%; in assay [4], -46.9% (active); in assay [5] it was 59.3%; in [6] it was 46.3%. For the same compound, the growth in [7] is 29.4%; in assay [8] it was 40.6%; in assay [9], 68.2%; in [10], 47.5%.
As for `COc1ccc2c(c1)C1(C(=O)N2)C(C#N)=C(c2ccccc2)Nc2c1c(-c1ccccc1)nn2-c1ccccc1` (stereo not given), the growth is 67.6% in assay [1]; -10.9% (active) in assay [2]; 83.1% in assay [3]; -1.01% (active) in assay [4]; 78.8% in assay [5]; 49.6% in assay [6]. In addition, the growth in assay [7] was -69.2% (active); in assay [8] it was 40%; in assay [9], 92.7%; in assay [10] it was 63.4%.
In the case of `Cc1cccc(C)c1NC(=O)CN(CC(C)C)CC(O)COc1ccccc1` (stereo not given), the growth was 89.2% in assay [1]; 105% in assay [2]; 99.9% in assay [3]; 86.9% in assay [4]; 90.1% in assay [5]; 94.3% in assay [6]. Moreover, the growth was 111% in assay [7], 118% in assay [8], 86.7% in assay [9] and 85.3% in [10].
Take `Cc1cnc(SCc2ccc(Cl)cc2)[nH]c1=S`: the growth in [1] is 101%; in [2], 101%; in [3] it was 97.5%; in assay [4] it was 92.3%; in [5], 108%; in assay [6], 103%. For the same compound, the growth in assay [7] is 94.1%; in assay [8], 112%; in assay [9] it was 103%; in [10] it was 88%.
Turning to `NC(=O)c1ccc(C2C3=C(CCCC3=O)OC3=C2C(=O)c2ccccc2C3=O)cc1` (stereo not given), the growth was 18.6% in assay [1]; -1.42% (active) in assay [2]; 96.4% in assay [3]; -12.8% (active) in assay [4]; 104% in assay [5]; 8.86% (active) in assay [6]. Further, the growth in assay [7] is -20.4% (active); in [8] it was 67.1%; in assay [9], 79.8%; in assay [10], -1.02% (active).
Turning to `O=c1[nH]c2ccccc2cc1-c1nc2ccc(Cl)cc2[nH]1`, the growth in [1] is -38.5% (active); in assay [2], 57.7%; in [3] it was 100%; in assay [4] it was 51%; in [5], 14%; in assay [6] it was 26.5%. The growth was 35.5% in assay [7], 46.1% in assay [8], 74.4% in [9] and 35.1% in assay [10].
In the case of `N#Cc1c(-c2ccc(F)cc2)nc(N=Nc2c(O)[nH]c3ccccc23)nc1N1CCOCC1`, the growth was 80.4% in [1]; 77.7% in assay [2]; 82.6% in [3]; -35.5% (active) in assay [4]; 88.2% in assay [5]; 59.9% in assay [6]. The growth in [7] was 72.9%; in assay [8] it was 38.5%; in assay [9], 57.3%; in assay [10] it was 80.2%.
As to `CN(C)CSc1nc2ccccc2s1`, the growth was 98.7% in [1]; 104% in [2]; 93.6% in assay [3]; 102% in [4]; 84.7% in assay [5]; 83.7% in assay [6]. Besides, the growth is 99.9% in assay [7], 116% in assay [8], 102% in [9] and 86.7% in assay [10].
Turning to `CCN1CCN(Cc2ccc(NC(=O)c3cccc(C#Cc4cccc5[nH]nc(N)c45)c3)cc2C(F)(F)F)CC1`, the growth is -36.9% (active) in assay [1]; -69.9% (active) in [2]; -20% (active) in [3]; -2.48% (active) in assay [4]; -13.5% (active) in [5]; -60.3% (active) in assay [6]. In addition, the growth was -62.8% (active) in assay [7], -19.9% (active) in [8], -35% (active) in [9] and -32% (active) in assay [10].
As for `COc1cc(-c2nn(-c3ccc(Br)cc3)cc2CO)ccc1O`, the growth in assay [1] is 84.6%; in assay [2], 94.9%; in assay [3], 101%; in assay [4], 94.7%; in assay [5], 105%; in assay [6], 115%. Also, the growth in [7] was 103%; in [8] it was 88.9%; in [9], 99.3%; in assay [10] it was 80.3%.
